Laboratory results from PubChem BioAssay AID1159580 (chemical genetic matrix, 2015).
Values joined by “and” are separate entries in the source; they are usually repeats but may differ in a detail not shown here. Equal values may be shown once. In all, about 5,500 compounds went through this assay and about 2,000 (36%) were called active. Inconclusive results (about 18%) are left out. Rule as the data show it: active = normalized growth mostly below about 0.91 (no sharp cut-off); inconclusive = no clear call, values can overlap the other calls; inactive = mostly above about 0.92. The list shows a part of the results.

Test: chemical genetic growth profiling, strain panel (AID 1159580);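 also: tested at 20 µM; growth read once vehicle control cultures reached saturation at 30 °C; 1 = growth at the plate median or of vehicle wells; lower values mean less growth of the strain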
Conditions: S. cerevisiae deletion strains, growth OD

Measured: normalized growth

OCc1ccccc1O[C@@H]1O[C@H](CO)[C@@H](O)[C@H](O)[C@H]1O
inactive: locus YAL013W, strain DEP1, hits give low values 0.994 | locus YAL021C, strain ccr4, hits give low values 0.98 | locus YAL026C, strain drs2, hits give low values 0.99 | locus YAL030W, strain snc1, hits give low values 0.964 | locus YBL061C, strain skt5, hits give low values 0.983 | locus YBR009C, strain hhf1, hits give low values 0.977 | locus YBR021W, strain FUR4, hits give low values 1.04 | locus YBR023C, strain chs3, hits give low values 0.99 | locus YBR171W, strain sec66, hits give low values 0.98 | locus YBR229C, strain ROT2, hits give low values 0.95 | locus YBR231C, strain swc5, hits give low values 0.983 | locus YBR279W, strain paf1, hits give low values 0.983 | locus YCL011C, strain gbp2, hits give low values 0.98 | locus YCL016C, strain dcc1, hits give low values 0.991 | locus YCL029C, strain bik1, hits give low values 0.994 | locus YCL069W, strain vba3, hits give low values 1 | locus YCR088W, strain abp1, hits give low values 0.98 | locus YDL005C, strain med2, hits give low values 0.989 | locus YDL035C, strain GPR1, hits give low values 1 | locus YDL040C, strain nat1, hits give low values 0.994 | locus YDL074C, strain BRE1, hits give low values 0.966 | locus YDL101C, strain DUN1, hits give low values 0.976 | locus YDL134C, strain PPH21, hits give low values 0.987 | locus YDL185W, strain tfp1, hits give low values 0.983 | locus YDL192W, strain arf1, hits give low values 0.994 | locus YDR001C, strain nth1, hits give low values 0.984 | locus YDR069C, strain doa4, hits give low values 0.987 | locus YDR101C, strain arx1, hits give low values 0.946 | locus YDR137W, strain rgp1, hits give low values 1.02 | locus YDR150W, strain NUM1, hits give low values 0.98 | locus YDR159W, strain sac3, hits give low values 0.944 | locus YDR162C, strain NBP2, hits give low values 0.997 | locus YDR195W, strain ref2 0.962 | locus YDR297W, strain sur2, hits give low values 1 | locus YDR318W, strain mcm21, hits give low values 0.999 | locus YDR334W, strain swr1, hits give low values 0.925 | locus YDR335W, strain msn5, hits give low values 0.989 | locus YDR388W, hits give low values 0.996 | locus YDR392W, strain spt3, hits give low values 0.984 | locus YDR502C, strain sam2, hits give low values 0.987 | locus YEL003W, strain gim4, hits give low values 0.984 | locus YEL037C, strain rad23, hits give low values 0.984 | locus YEL061C, strain CIN8 (second series), hits give low values 0.972 | locus YEL061C, strain CIN8, hits give low values 0.978 | locus YER015W, strain faa2, hits give low values 0.998 | locus YER016W, strain bim1, hits give low values 0.992 | locus YER110C, hits give low values 0.994 | locus YER111C, strain swi4, hits give low values 1.01 | locus YER155C, strain BEM2 (second series), hits give low values 0.998 | locus YER155C, strain BEM2, hits give low values 0.996 | locus YER167W, strain BCK2, hits give low values 0.99 | locus YFR010W, strain ubp6, hits give low values 0.998 | locus YGL078C, strain dbp3, hits give low values 0.988 | locus YGL086W, strain mad1, hits give low values 0.97 | locus YGL167C, strain pmr1, hits give low values 1 | locus YGL173C, strain kem1, hits give low values 0.995 | locus YGL227W, strain vid30, hits give low values 0.965 | locus YGL240W, strain doc1, hits give low values 0.996 | locus YGL248W, strain PDE1, hits give low values 0.979 | locus YGL253W, strain hxk2, hits give low values 0.987 | locus YGR078C, strain PAC10, hits give low values 0.97 | locus YGR135W, strain pre9, hits give low values 1.07 | locus YGR229C, strain SMI1, hits give low values 1.01 | locus YGR252W, strain gcn5, hits give low values 1.08 | locus YHR013C, strain ard1, hits give low values 1.04 | locus YHR027C, strain rpn1, hits give low values 0.959 | locus YHR030C, strain SLT2, hits give low values 0.992 and 0.993 | locus YHR079C, strain IRE1 (second series), hits give low values 0.983 | locus YHR079C, strain IRE1, hits give low values 1.03 | locus YHR094C, strain hxt1, hits give low values 1 | locus YHR129C, strain ARP1, hits give low values 0.991 | locus YHR142W, strain chs7, hits give low values 0.984 | locus YHR200W, strain rpn10, hits give low values 0.987 | locus YIL066C, strain RNR3, hits give low values 0.967 | locus YIL073C, strain SPO22, hits give low values 1.02 | locus YIL125W, strain kgd1, hits give low values 0.989 | locus YIR030C, strain dcg1, hits give low values 0.997 | locus YJL092W, strain hpr5, hits give low values 0.997 | locus YJL095W, strain BCK1 (second series), hits give low values 0.987 | locus YJL095W, strain BCK1, hits give low values 0.978 and 1.01 | locus YJL115W, strain asf1, hits give low values 0.992 | locus YJL129C, strain trk1, hits give low values 0.967 | locus YJL134W, strain LCB3, hits give low values 0.991 | locus YJL154C, strain vps35, hits give low values 0.991 | locus YJL164C, strain tpk1, hits give low values 0.993 | locus YJL166W, strain qcr8, hits give low values 1.01 | locus YJL168C, strain set2, hits give low values 0.986 | locus YJL187C, strain SWE1 (second series), hits give low values 0.952 | locus YJL187C, strain SWE1, hits give low values 0.997 | locus YJR043C, strain POL32, hits give low values 0.994
